Assay outcomes (PubChem BioAssay)
Most compounds without a hit are left out; they make up all but 21% or so of the library.
ELG1 DNA repair = inhibitors of ELG1-dependent DNA repair in HEK293T cells; Potency, µM (series often up to 46.1 µM), hits mostly inhibitors; AID 504467; 2.3% of 330,000 active; HEK293T ELG1-luciferase reporter, luminescence, 16 h; DNA damage induced by 5-fluorouridine; further: nearly all actives have a fitted effect of over 55% in size
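Luminescence from the luciferase reporter, measured 30 min after ONE-Glo reagent at room temperature, was the read-out. Beforehand, 2,000 cells per well were exposed for 16 hr at 37 °C to 5-fluorouridine together with compound or vehicle.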
IL1B secr inh = blocks inflammasome-driven IL-1 beta release | THP-1 LPS/ATP IL-1B secretion, AlphaLISA, 16 h; stronger effect = lower value | activity change, % at 57.5 µM | 4.7% of 360,000 active | AID 743279; in the data active means activity change below about -50%; inconclusive means mostly about -30% to -49%
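THP-1 cells pretreated 1 hr with compounds (up to 57.5 uM final), then stimulated with LPS (250 ng/mL final) plus ATP (1.25 mM final); secreted IL-1B measured by AlphaLISA after 16 hr, decreased signal indicating inhibition.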
DT40 TDP1 no CPT = qHTS for Inhibitors of human tyrosyl-DNA phosphodiesterase 1 (TDP1): qHTS in cells in absence of CPT; DT40 Tdp1-/- hTDP1 cells, no CPT, ATP luminescence, 48 h; Potency, µM (highest dose often 46.2 µM), usual class: inhibitors; 15% of 420,000 active; AID 686978, 2013; further: nearly all actives have a fitted effect of over 55% in size
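Readout: luminescence from CellTiter-Glo after 30 min in the dark at RT. Cells: DT40 Tdp1-/- with stable hTDP1, 400/well. Exposure: compounds alone, ≥48 hr, 37 °C.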
RORg inh = inhibitors of mouse ROR gamma transcriptional activity; P51450; Drosophila S2 Gal4-RORgamma UAS-luciferase reporter, 20 h; Potency, µM (top dose mostly 53.6 µM), usual class: inhibitors; 5.4% of 310,000 active; further: nearly all actives have a fitted effect of over 60% in size
Target sequence (P51450 whole entry, looked up, the tested form may be a part): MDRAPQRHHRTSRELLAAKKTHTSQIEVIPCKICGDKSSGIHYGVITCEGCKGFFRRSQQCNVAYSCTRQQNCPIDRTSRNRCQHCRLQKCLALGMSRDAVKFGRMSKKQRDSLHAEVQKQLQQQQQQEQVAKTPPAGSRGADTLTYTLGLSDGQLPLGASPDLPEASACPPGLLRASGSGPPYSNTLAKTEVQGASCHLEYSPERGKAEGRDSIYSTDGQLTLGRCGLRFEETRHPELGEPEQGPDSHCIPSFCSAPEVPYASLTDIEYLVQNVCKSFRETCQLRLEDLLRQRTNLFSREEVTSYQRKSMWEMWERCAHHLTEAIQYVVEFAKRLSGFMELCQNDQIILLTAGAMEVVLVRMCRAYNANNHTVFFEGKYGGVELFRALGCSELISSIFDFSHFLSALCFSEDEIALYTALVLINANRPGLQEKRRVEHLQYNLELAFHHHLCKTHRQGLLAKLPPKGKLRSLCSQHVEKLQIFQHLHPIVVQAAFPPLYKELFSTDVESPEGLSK
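Luciferase reporter read in Schneider cells carrying Gal4-RORγ (mouse) and UAS-Photinus luciferase; cells given compound 1 h before 700 uM copper sulfate induction, then incubated 20 h at ambient temperature.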
VP16 counter = Gal4-VP16 reporter inhibition counter-screen; Potency, µM (top dose mostly 53.6 µM), usual class: inhibitors; 3.5% of 310,000 active; Drosophila S2 Gal4-VP16 UAS-luciferase, luminescence, 20 h;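 further: Gal4-VP16 expression switched on by copper sulfate through the metallothionein promoter; nearly all actives have a fitted effect of over 50% in size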
DT40 TDP1 CPT = DT40-hTDP1 cell growth loss with CPT. chicken DT40 Tdp1-/-;hTDP1 cells + 20 nM CPT, ATP luminescence, 48 h. Potency, µM (highest dose often 46.2 µM), most hits filed as inhibitors. 12% of 420,000 active; further: nearly all actives have a fitted effect of over 55% in size
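Chicken DT40 Tdp1-/- cells stably complemented with human TDP1 were seeded at 400 cells/well in medium containing 20 nM camptothecin, exposed to pin-transferred compounds, and grown at 37 °C for at least 48 hr. Viability was read as ATP luminescence.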
Hits are given with their value; n = inactive; u = inconclusive; x = not tested or not shown; [ ] = another dose, or the depositor's remark. Unless noted, the call rests on the fitted dose curve; in most records, active means well fitted curve in the direction sought with a large enough effect; inconclusive means small, poorly fitted or top-dose-only effect, or another doubt; inactive means no such curve, though single readings can be large; an effect the other way counts as inactive or inconclusive.

SMILES	ELG1 DNA repair	IL1B secr inh	DT40 TDP1 no CPT	RORg inh	VP16 counter	DT40 TDP1 CPT
CN1CCC(OC(=O)c2cc3cc(Br)ccc3oc2=O)CC1	n	n	n	n	n	n
COc1ccc(OC)c(-c2cc(C(=O)N/N=C/c3cc(OC)c(OC)cc3OC)c3ccccc3n2)c1	x	u	9.2µM	x	x	16.4µM
COCC(=O)N(C)c1nnc(-c2ccccn2)s1	u	n	n	n	n	n
N#Cc1c(NC(=O)Cn2c(=O)oc3ccccc32)oc(-c2ccccc2)c1-c1ccccc1	n	n	8.2µM	n	n	9.2µM
Cc1ccc(C(=O)OCC(=O)NC(C)c2ccccc2)s1 (configuration not stated)	n	n	n	x	x	n
Cc1cc(C)nc(NS(=O)(=O)c2ccc(NC(=O)c3ccc(S(=O)(=O)N4CC(C)OC(C)C4)cc3)cc2)n1 (configuration not stated)	n	n	n	n	u	n
Oc1cccc(/C=N/NC(=S)NCCN2CCOCC2)c1O	u	n	5.8µM	7.1µM	u	7.3µM
c1ccc2nc3c(cc2c1)CCCCC3	n	n	13µM	n	n	18µM
Cc1cc(N2CCN(C(=O)c3ccco3)CC2)n2nc(-c3cccc(Cl)c3)cc2n1	13µM	-66.3	u	u	u	23.1µM
Cc1nnc(SCC(=O)c2c[nH]c3ccccc23)n1C1CC1	u	n	n	x	x	n
Cc1cccc(C(=O)NNc2ncnc3c2cnn3C)c1	n	n	n	u	n	n
CC(=O)Nc1cccc(NC(=O)CSc2ncc(-c3ccc(Cl)cc3)n2Cc2ccco2)c1	u	n	21µM	u	u	21µM
CC(C)COc1ccc(C(=O)NNC(=O)c2ccc(=O)[nH]c2)cc1	n	n	n	x	x	n
COc1cccc(NC(=O)CN(C)C(C)C(=O)NC(C)c2ccc(Cl)cc2Cl)c1 (configuration not stated)	n	n	18.4µM	x	x	u
O=C(CSc1nc(-c2ccco2)nc2cc(=O)[nH]n12)Nc1ccc(F)cc1	x	x	n	x	x	n
CCNc1nc(NC(C)C)nc(-c2ccncc2)n1	x	n	n	x	x	n
Cc1nn2c(=O)cc(COc3ccc(/C=C(\C#N)C(=O)Nc4ccccc4C)cc3)nc2s1	x	x	u	x	x	n
CCn1c(=S)sc2c(=O)n(CC(=O)Nc3ccccc3OC)c(C)nc21	n	n	u	n	n	u
COc1ccc(CNc2nc(SCc3ccccc3Cl)nc3ccccc23)cc1	x	x	16µM	x	x	u
Cc1cc(OC(C)C(=O)Nc2ccncc2)ccc1Cl (configuration not stated)	u	n	23µM	n	11µM	13µM
CCCCCCCC1=CC2=CC(=O)C(C)(O)C(=O)C2=CN1CCCC (configuration not stated)	x	x	x	n[10 µM]	n[10 µM]	x
CC1CCN(c2ncnc3c2nnn3C)CC1	x	x	n	x	x	n
Cn1cc([N+](=O)[O-])c(C(=O)Nc2nccs2)n1	u	-98	n	n	n	n
C[C@@H](O)CCC[C@H](O)/C=C/[C@@H]1[C@@H](C/C=C\CCCC(=O)O)[C@@H](O)C[C@H]1O	x	x	x	n	n	x
COc1ccc(CCC(=O)Nc2ccc(C)c(S(=O)(=O)N(C)C)c2)cc1OC	u	n	16.4µM	n	n	u
SMILES	ELG1 DNA repair	IL1B secr inh	DT40 TDP1 no CPT	RORg inh	VP16 counter	DT40 TDP1 CPT
COc1ccc(-c2nc(CN3CCN(c4ccccc4OC)CC3)c(C)o2)cc1	u	-97	u	n	n	u
CCc1ccc(OCCCSc2nc(-c3ccc(C(C)(C)C)cc3)nc3cc(=O)[nH]n23)cc1	x	x	23µM	x	x	u
O=C1NC[C@H](Cc2ccccc2)N(CC2CCN(CC3CCCC3)CC2)C1=O	x	n	n	x	x	n
O=C(Nc1ncc(Cc2ccccc2Cl)s1)c1ccc(-c2cccc([N+](=O)[O-])c2)o1	13µM	n	u	5.01µM	u	u
NNC(=O)c1[nH]c(-c2ccccc2)cc1-c1ccccc1	n	n	u	u	u	n
CC(C)C[C@H]1CN(CCCC[C@@H]2CNC(=O)C(=O)N2Cc2ccccc2)C(=O)C(=O)N1CCC1CCCCC1	x	u	n	x	x	n
Cc1nc2c(C)cccc2cc1C(=O)N/N=C/c1ccc(N(C)C)cc1	n	n	11.6µM	n	n	5.8µM
CCOC(=O)C1=C(c2ccccc2)N=c2s/c(=C\c3cccc(O)c3)c(=O)n2C1c1cccs1 (configuration not stated)	n	-75	26µM	n	n	u
Cc1ccc(Cn2c(=O)n(-c3cc(C)cc(C)c3)c(=O)c3oc4ccccc4c32)cc1	x	x	23µM	x	x	u
O=C1C[C@@H](c2ccc(O)cc2)Oc2cc(O[C@@H]3O[C@H](CO)[C@@H](O)[C@H](O)[C@H]3O)cc(O)c21	x	x	x	n	n	x
Nc1ccc2c(c1)C(=O)N(c1cccc3ccccc13)C2=O	n	n	n	n[1.91 µM]	n	n
CCOC(=O)c1c(C)[nH]c(C)c1S(=O)(=O)NCC(=O)Nc1cccc(C(F)(F)F)c1	x	x	n	x	x	u
CCOc1ccccc1N(CC(=O)NC1CCCCC1)S(=O)(=O)c1ccc(C)cc1	u	n	21µM	n	u	u
Cc1ccc(SC/C(O)=C(\C#N)c2nc3ccccc3n2C)cc1	u	n	u	7.9µM	6.3µM	u
C=C(C)Cn1c(CCn2c3ccccc3c3ccccc32)n[nH]c1=S	n	n	5.8µM	u	1µM	9.2µM
CC1CCN(C(=O)Cn2c3ccc(F)cc3c3nc4n(c(=O)c32)CCCS4)CC1	n	n	u	n	n	u
N.N.O=C(O)C1(C(=O)O)CCC1.[Pt]	x	x	n	n	n	n
COc1cc(OC)c(NC(=O)NCCn2nnc3cc(S(=O)(=O)N(C)C)ccc32)cc1Cl	x	x	n	x	x	n
CC(C)(C)OC1NS(=O)(=O)OCC1NCOC(Cl)(Cl)Cl (configuration not stated)	n	n	3.7µM	10µM	22µM	3.3µM
Cc1ccccc1Nc1nc(-c2sc(NC(=O)c3cccc(Cl)c3)nc2C)cs1	n	x	x	12.6µM	u	x
Fc1ccccc1-c1nc(-c2ccncc2)no1	u	n	n	u	n	u
CCc1c(C)nc(SCCOc2ccc(OC)cc2)[nH]c1=O	n	n	u	n	n	u
